Measurements from PubChem BioAssay.
Results filed as inconclusive are left out. The source made the active and inactive calls. Unless noted, how the calls were made is not given here.

Key:
[1] = compounds altering Cy5-DNA-NS3h complex signal – biochemical, LOPAC1280, artefact control for HCV NS3 helicase inhibitor project (AID 687037); conditions: Cy5-DNA-NS3h complex fluorescence interference counterscreen
[2] = viability loss in pontine glioma line – cell-based, SU-DIPG-XVII, MIPE5.0, CellTiter-Glo, qHTS, dose response (AID 1347060; cut-off not given, nearly all actives have AC50 up to about 26 µM); conditions: CellTiter-Glo ATP luminescence
[3] = viability loss in pontine glioma line – cell-based, JHH-DIPG-1, MIPE4.0, CellTiter-Glo, qHTS, dose response (AID 1347062; cut-off not given, nearly all actives have AC50 up to about 27 µM); conditions: JHH-DIPG-1 viability, CellTiter-Glo ATP luminescence
[4] = viability loss in pontine glioma line – cell-based, SU-DIPG-XIII, MIPE5.0, CellTiter-Glo, qHTS, dose response (AID 1347064; cut-off not given, nearly all actives have AC50 up to about 23 µM); conditions: CellTiter-Glo ATP luminescence
[5] = viability loss in pontine glioma line – cell-based, SU-DIPG-XXV, MIPE5.0, CellTiter-Glo, qHTS, dose response (AID 1347065; cut-off not given, nearly all actives have AC50 up to about 26 µM;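 further: cells exposed to compound for 48 hours before ATP readout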); conditions: CellTiter-Glo ATP luminescence
[6] = JHH-DIPG-1 glioma cell viability, MIPE5.0 library, CellTiter-Glo luminescence, qHTS (AID 1347067; cut-off not given, nearly all actives have AC50 up to about 26 µM;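 further: cells exposed to compound for 48 hours before readout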); conditions: JHH-DIPG-1 glioma viability, CellTiter-Glo ATP luminescence
[7] = growth inhibition of DIPG cells – cell-based, MIPE5.0 library, qHTS (AID 1347068; cut-off not given, nearly all actives have IC50 up to about 30 µM); conditions: SU-DIPG-XXV viability
[8] = compounds altering HSF1 focus formation in cells – imaging, Selleck Cancer Library (AID 1347162; in the data active means plate-normalised HSF1 focus index below about 0.46); conditions: human cells, HSF1 nuclear foci imaging, at 10 µM; SSMD: measured here: HSF1 foci SSMD mean; cell count: measured here: cell number; plate-normalised HSF1 focus index: stronger effect = lower value
[9] = compounds altering viability of human ES cells (AID 493140); conditions: human embryonic stem cell survival screen; stronger effect = higher value;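 further: cells exposed to compounds for four days before counting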
[10] = molecular target: ATP-dependent translocase ABCB1 (Homo sapiens) (UniProt P08183); test: P-glycoprotein substrate transport blockade – cell-based (AID 377; in the data active means fluorescence slope change above about 50%); conditions: MDR1-expressing cells, fluorescent substrate accumulation slope; stronger effect = higher value; concentration not given here
[11] = growth inhibition, single agent or in combination, cell-based, chromothripsis tumors, cisplatin or BGB combos (AID 1671449; in the data active means inhibition above about 80%;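 further: cells exposed for 96 hours; 0% = vehicle DMSO and 100% = killing by high DMSO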); conditions: LFS_MB_P medulloblastoma cells
[12] = growth inhibition, single agent and combos, cell-based, chromothripsis tumors, cisplatin or BGB combos (AID 1671450; in the data active means inhibition above about 80%;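 further: cells exposed to compound for four days; 0% = vehicle DMSO and 100% = cell killing by high DMSO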); conditions: HDN33 neuroblastoma cells, stronger effect = higher value
[13] = growth inhibition, single agents and combos, ICB984, cell-based, cisplatin or BGB combos, synergistic combos for chromothripsis tumors (AID 1671451); conditions: ICB984 medulloblastoma cells, drug combinations, stronger effect = higher value;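 further: cells exposed for 96 hours before readout; 0% = vehicle DMSO and 100% = killing by high DMSO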
[14] = growth inhibition, single agents and combos, HTB85, cell-based, BGB or cisplatin IC20 combos, synergistic combos for chromothripsis tumors (AID 1671453; in the data active means inhibition above about 80%;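 further: cells exposed for 96 hours before readout; 0% = vehicle DMSO and 100% = high DMSO killing control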); conditions: HTB85 osteosarcoma cells, drug combinations, stronger effect = higher value
[15] = growth inhibition, MDA-MB-436, cell-based, BGB or cisplatin combos, synergistic combos for chromothripsis tumors (AID 1671458); conditions: MDA-MB-436 breast carcinoma growth inhibition, drug combinations, stronger effect = higher value;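 further: cells exposed for 96 hours; 0% = vehicle DMSO and 100% = killing by high DMSO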
[16] = BT084 cell growth, single and combined drugs, ICGC_MB145, cisplatin and BGB IC40 combos (AID 1671461; in the data active means inhibition above about 80%;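 further: cells exposed to drugs for 96 hours; 0% = vehicle DMSO and 100% = high DMSO full killing control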); conditions: BT084 medulloblastoma cells, drug combinations, stronger effect = higher value
[17] = RCMB18 cell growth, single agent and combined, cisplatin and BGB IC40 combos (AID 1671462; in the data active means inhibition above about 80%;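 further: cells exposed to compound for four days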); conditions: RCMB18 medulloblastoma cells, stronger effect = higher value
[18] = viability loss in pontine glioma line – cell-based, SU-DIPG-XIII, MIPE4.0, CellTiter-Glo, qHTS, dose response (AID 1347061; cut-off not given, nearly all actives have AC50 up to about 37 µM;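 further: cells exposed to compound for 48 hours before readout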); conditions: CellTiter-Glo ATP luminescence
[19] = viability loss in pontine glioma line – cell-based, SU-DIPG-IV, MIPE4.0, CellTiter-Glo, qHTS, dose response (AID 1347063; cut-off not given, nearly all actives have AC50 up to about 30 µM;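 further: compound exposure lasted 48 hours before the viability readout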); conditions: CellTiter-Glo ATP luminescence
[20] = growth inhibition of DIPG cells – cell-based, MIPE4.0 library, CellTiter-Glo luminescence, qHTS (AID 1347066; cut-off not given, nearly all actives have AC50 up to about 30 µM;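 further: cells exposed to compound for 48 hours before readout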); conditions: SU-DIPG-VI viability, CellTiter-Glo ATP luminescence
[21] = at 0.5 µM, stronger effect = higher value
[22] = measured here: combination with BGB IC20, at 0.005 µM
[23] = measured here: combination with BGB IC40, at 0.005 µM
[24] = measured here: combination with BGB IC40, at 0.05 µM
[25] = measured here: combination with cisplatin, at 0.5 µM, stronger effect = higher value
[26] = measured here: combination with cisplatin, at 5 µM, stronger effect = higher value
[27] = measured here: with BGB IC20 combination, at 0.5 µM
[28] = measured here: with cisplatin IC20 combination, at 0.5 µM
[29] = measured here: 5 uM single agent, at 5 µM
[30] = measured here: with BGB IC20, at 0.5 µM
[31] = measured here: with BGB IC20, at 5 µM
[32] = measured here: with cisplatin IC20, at 0.5 µM
[33] = measured here: with cisplatin IC20, at 5 µM
[34] = measured here: BGB combination, at 0.5 µM
[35] = measured here: BGB combination, at 5 µM
[36] = measured here: cisplatin combination, at 0.5 µM
[37] = measured here: cisplatin combination, at 5 µM
[38] = cisplatin combination, at 0.5 µM
[39] = measured here: BGB IC40 combination 0.05 uM, at 0.05 µM
[40] = measured here: BGB IC40 combination, at 0.05 µM
[41] = measured here: combination with cisplatin, at 0.5 µM

ATP-dependent translocase ABCB1 (Homo sapiens), sequence (P08183 whole entry, looked up): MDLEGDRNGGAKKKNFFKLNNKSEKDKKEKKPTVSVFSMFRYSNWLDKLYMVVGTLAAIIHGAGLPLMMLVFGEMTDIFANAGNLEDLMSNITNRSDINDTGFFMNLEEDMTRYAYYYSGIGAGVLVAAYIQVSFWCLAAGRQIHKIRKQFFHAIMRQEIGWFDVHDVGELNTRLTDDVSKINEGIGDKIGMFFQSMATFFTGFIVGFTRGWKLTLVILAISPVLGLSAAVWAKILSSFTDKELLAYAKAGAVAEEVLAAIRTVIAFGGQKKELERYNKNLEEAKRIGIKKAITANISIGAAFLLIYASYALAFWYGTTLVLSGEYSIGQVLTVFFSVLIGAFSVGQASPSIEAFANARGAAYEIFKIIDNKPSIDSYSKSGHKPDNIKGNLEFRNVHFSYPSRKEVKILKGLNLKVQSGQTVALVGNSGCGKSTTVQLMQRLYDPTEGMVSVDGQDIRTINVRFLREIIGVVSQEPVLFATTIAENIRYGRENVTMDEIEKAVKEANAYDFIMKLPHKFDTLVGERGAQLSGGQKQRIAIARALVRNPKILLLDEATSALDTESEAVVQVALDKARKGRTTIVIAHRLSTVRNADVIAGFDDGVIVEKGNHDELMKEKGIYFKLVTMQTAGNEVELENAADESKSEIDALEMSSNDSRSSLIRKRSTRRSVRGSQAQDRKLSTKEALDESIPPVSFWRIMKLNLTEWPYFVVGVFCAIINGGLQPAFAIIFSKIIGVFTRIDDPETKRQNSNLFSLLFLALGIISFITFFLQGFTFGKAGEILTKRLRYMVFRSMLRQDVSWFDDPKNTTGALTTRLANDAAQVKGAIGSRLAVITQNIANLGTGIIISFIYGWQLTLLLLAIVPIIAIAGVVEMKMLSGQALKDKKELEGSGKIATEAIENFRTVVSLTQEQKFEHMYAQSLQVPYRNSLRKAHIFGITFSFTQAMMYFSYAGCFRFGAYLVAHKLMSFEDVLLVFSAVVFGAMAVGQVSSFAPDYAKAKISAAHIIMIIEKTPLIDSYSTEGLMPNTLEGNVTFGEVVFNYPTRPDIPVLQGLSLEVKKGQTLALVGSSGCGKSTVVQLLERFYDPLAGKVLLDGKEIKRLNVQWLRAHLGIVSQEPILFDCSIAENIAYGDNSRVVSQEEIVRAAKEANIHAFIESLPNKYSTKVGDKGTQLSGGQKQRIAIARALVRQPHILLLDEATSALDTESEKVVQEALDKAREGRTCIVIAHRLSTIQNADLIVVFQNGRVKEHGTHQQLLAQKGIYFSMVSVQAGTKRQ

For `O=C(CCc1ccc(O)cc1)c1c(O)cc(O)cc1O`, the fluorescence ratio (interference) [1] was 1 (inactive), the outcome [2] was “inactive” and the outcome [3] was “inactive”. The outcome [4] was “inactive”, the outcome [5] was “inactive” and the outcome [6] was “inactive”. For the same compound, the outcome [7] was “inactive”, the SSMD [8] was 2.09 and the cell count [8] was 7280. The plate-normalised HSF1 focus index [8] was 1.13 (inactive).

For `CN(C)CCN(Cc1cccs1)c1ccccn1`, the survival [9] was 13.8 (inactive) and the fluorescence ratio (interference) [1] was 1 (inactive).

With `CCn1nc(C(=O)O)c(=O)c2cc3c(cc21)OCO3` the fluorescence slope change [10] was 14.5% (inactive), the survival [9] was 2.42 (inactive) and the fluorescence ratio (interference) [1] was 1 (inactive). For the same compound, the inhibition [11, 21] was -4.36% (inactive), the inhibition [11, 22] was -22% and the inhibition [11, 23] was -16.5%. It also gave an inhibition [11, 24] of -12.9%, an inhibition [11, 25] of -13.6% and an inhibition [11, 26] of -41.5%. For the same compound, the inhibition ([12]; BGB combo, at 5 µM) was -23.8%, the inhibition ([12]; at 0.5 µM) was -7.41% (inactive) and the inhibition ([12]; cisplatin combo, at 5 µM) was -10.5%. It also gave an inhibition [12, 27] of -15.2%, an inhibition [12, 28] of -1.32% and an inhibition ([12]; single agent, at 5 µM) of -41.5%. For the same compound, the inhibition ([13]; BGB IC20 combo, at 0.005 µM) was -15.8%, the inhibition ([13]; BGB IC40 combo, at 0.005 µM) was -16.7% and the inhibition ([13]; BGB IC40 combo, at 0.05 µM) was -9.96%. The inhibition ([13]; at 0.5 µM) was -5.52% (inactive), the inhibition ([13]; cisplatin combo, at 0.05 µM) was -9.96% and the inhibition ([13]; cisplatin combo, at 0.5 µM) was -1.52%. The inhibition ([13]; cisplatin combo, at 5 µM) was -43.4%, the inhibition [13, 29] was -20.7% and the inhibition ([14]; at 0.5 µM) was -28.8% (inactive). The inhibition [14, 30] was -63%, the inhibition [14, 31] was 5.32% and the inhibition [14, 32] was -29.8%. For the same compound, the inhibition [14, 33] was -12.6%, the inhibition ([14]; single agent, at 5 µM) was -6.73% and the inhibition ([15]; at 0.5 µM) was -10.8% (inactive). The inhibition [15, 34] was -3.35%, the inhibition [15, 35] was -16.6% and the inhibition [15, 36] was -23.3%. The inhibition [15, 37] was -13.2%, the inhibition ([16]; at 0.5 µM) was -21.7% (inactive) and the inhibition [16, 38] was -15.5%. The inhibition ([16]; cisplatin combination, at 5 µM) was -34.6%, the inhibition [16, 39] was -12.7% and the inhibition ([16]; single agent, at 5 µM) was -10.2%. The inhibition ([17]; at 0.5 µM) was -22.9% (inactive), the inhibition ([17]; cisplatin combo, at 5 µM) was -5.51% and the inhibition [17, 40] was -14.3%. It also gave an inhibition [17, 41] of -7.95% and an inhibition ([17]; single agent, at 5 µM) of -10.2%.

For `O=C(/C=C/c1ccc(O)cc1)c1ccc(O)cc1O`, the fluorescence ratio (interference) [1] was 0.9 (inactive) and the outcome [2] was “inactive”.

For `CCC(c1ccc(O)cc1)C(CC)c1ccc(O)cc1` (configuration not stated), the fluorescence slope change [10] was 18% (inactive), the survival [9] was 2.75 (inactive) and the outcome [2] was “inactive”. The outcome [3] was “inactive”, the outcome [4] was “inactive” and the outcome [5] was “inactive”. The outcome [7] was “inactive”.

With `CC[C@H]1OC(=O)[C@H](C)[C@@H](O[C@H]2C[C@@](C)(OC)[C@@H](O)[C@H](C)O2)[C@H](C)[C@@H](O[C@@H]2O[C@H](C)C[C@H](N(C)C)[C@H]2O)[C@](C)(O)C[C@@H](C)/C(=N\OCOCCOC)[C@H](C)[C@@H](O)[C@]1(C)O` the outcome [18] was “inactive”, the outcome [3] was “inactive” and the outcome [19] was “inactive”. The outcome [20] was “inactive”.

With `O=c1c(O)c(-c2ccc(O)c(O)c2)oc2cc(O)ccc12` the AC50 [19] was 18.7 µM (active), the AC50 [20] was 29.6 µM (active) and the inhibition [11, 21] was -6.56% (inactive). It also gave an inhibition [11, 22] of -16.9%, an inhibition [11, 23] of 5.59% and an inhibition [11, 24] of 5.54%. The inhibition [11, 25] was -17.1%, the inhibition [11, 26] was 11% and the inhibition ([12]; BGB combo, at 5 µM) was -4.9%. The inhibition ([12]; at 0.5 µM) was 4.36% (inactive), the inhibition ([12]; cisplatin combo, at 5 µM) was 3.02% and the inhibition [12, 27] was -4.05%. The inhibition [12, 28] was 5.86%, the inhibition ([12]; single agent, at 5 µM) was -1.94% and the inhibition ([13]; BGB IC20 combo, at 0.005 µM) was -15.9%. The inhibition ([13]; BGB IC40 combo, at 0.005 µM) was -16.9%, the inhibition ([13]; BGB IC40 combo, at 0.05 µM) was -3.67% and the inhibition ([13]; at 0.5 µM) was -24.7% (inactive). The inhibition ([13]; cisplatin combo, at 0.05 µM) was -3.67%, the inhibition ([13]; cisplatin combo, at 0.5 µM) was -43.4% and the inhibition ([13]; cisplatin combo, at 5 µM) was -7.32%. For the same compound, the inhibition [13, 29] was -7.82%, the inhibition ([14]; at 0.5 µM) was 3.31% (inactive) and the inhibition [14, 30] was -8.35%. For the same compound, the inhibition [14, 31] was 3.71%, the inhibition [14, 32] was 14.6% and the inhibition [14, 33] was 6.28%. The inhibition ([14]; single agent, at 5 µM) was 8.35%, the inhibition ([15]; at 0.5 µM) was -7.38% (inactive) and the inhibition [15, 34] was 5.2%. The inhibition [15, 35] was -2.65%, the inhibition [15, 36] was -24.9% and the inhibition [15, 37] was 5.5%. For the same compound, the inhibition ([16]; at 0.5 µM) was -4.39% (inactive), the inhibition [16, 38] was -0.071% and the inhibition ([16]; cisplatin combination, at 5 µM) was -26.8%. The inhibition [16, 39] was 5.57%, the inhibition ([16]; single agent, at 5 µM) was -4.55% and the inhibition ([17]; at 0.5 µM) was -4.12% (inactive). For the same compound, the inhibition ([17]; cisplatin combo, at 5 µM) was 18.3%, the inhibition [17, 40] was 21.3% and the inhibition [17, 41] was -7.15%. For the same compound, the inhibition ([17]; single agent, at 5 µM) was -9.89%.
